Assay results from the supplement of paper PMC11732987, “Enantioselective OTUD7B fragment discovery through chemoproteomics screening and high-throughput optimisation” (Communications Chemistry, 2025).

Key:
Assay in all cases: log2 ratio of Biotin-Ahx-Ub-VS probe labelling (fragment/DMSO); higher = less target engagement (more negative = stronger competition), active = hit call of the paper (q ≤ 0.05, log2 ratio ≤ -1)
Conditions in all cases: compound concentration: 200 uM; treatment time: 3 h
USP34 = USP34 (UniProt Q70CQ2)
How it was run: (§1)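 The table lists average log2 ratios of fragment over vehicle, from an unpaired t-test on global-median-normalised Spectronaut label-free quantities. Proteins with ≥2 unique peptides were used. Samples were HEK293T lysate (495 µg) treated in triplicate with fragment at 200 µM or vehicle for 3 h, then with Biotin-Ahx-Ub-VS (0.5 µM final) for 1 h, with labelled DUBs NeutrAvidin-enriched and run by diaPASEF LC-MS/MS.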

USP36 = molecular target: T1, USP36 (UniProt Q9P275)
T1 sequence (whole entry): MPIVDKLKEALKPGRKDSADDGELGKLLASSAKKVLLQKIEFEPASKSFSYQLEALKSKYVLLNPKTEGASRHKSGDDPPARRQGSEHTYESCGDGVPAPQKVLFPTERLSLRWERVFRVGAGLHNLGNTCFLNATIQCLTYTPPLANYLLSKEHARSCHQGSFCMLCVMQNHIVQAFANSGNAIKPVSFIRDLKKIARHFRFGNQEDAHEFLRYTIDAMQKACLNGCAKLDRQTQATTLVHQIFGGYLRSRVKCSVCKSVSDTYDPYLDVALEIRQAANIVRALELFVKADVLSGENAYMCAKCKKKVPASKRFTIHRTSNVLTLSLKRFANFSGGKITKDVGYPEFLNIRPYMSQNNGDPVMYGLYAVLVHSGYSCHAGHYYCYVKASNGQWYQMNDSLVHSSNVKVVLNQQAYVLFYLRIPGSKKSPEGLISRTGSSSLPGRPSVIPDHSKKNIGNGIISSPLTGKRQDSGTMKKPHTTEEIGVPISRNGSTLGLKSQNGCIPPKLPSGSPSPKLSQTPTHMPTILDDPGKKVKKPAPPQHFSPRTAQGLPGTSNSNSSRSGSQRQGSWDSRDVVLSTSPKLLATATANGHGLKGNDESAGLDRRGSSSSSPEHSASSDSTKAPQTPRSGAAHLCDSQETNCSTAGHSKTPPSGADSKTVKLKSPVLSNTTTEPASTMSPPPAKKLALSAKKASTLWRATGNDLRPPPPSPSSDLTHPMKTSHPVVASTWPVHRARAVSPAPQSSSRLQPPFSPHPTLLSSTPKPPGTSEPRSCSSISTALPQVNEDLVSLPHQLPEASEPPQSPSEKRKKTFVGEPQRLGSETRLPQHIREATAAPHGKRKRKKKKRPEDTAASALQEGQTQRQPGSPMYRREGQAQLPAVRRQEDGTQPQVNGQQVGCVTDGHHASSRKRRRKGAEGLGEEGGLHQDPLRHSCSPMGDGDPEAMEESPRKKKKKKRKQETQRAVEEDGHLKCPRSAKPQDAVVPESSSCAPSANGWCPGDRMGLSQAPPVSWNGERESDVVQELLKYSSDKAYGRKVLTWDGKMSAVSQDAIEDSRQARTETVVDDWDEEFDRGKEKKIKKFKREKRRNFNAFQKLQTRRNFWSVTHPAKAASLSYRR
How it was run: as §1

USP38 = molecular target: T2, USP38 (UniProt Q8NB14)
T2 sequence (whole entry): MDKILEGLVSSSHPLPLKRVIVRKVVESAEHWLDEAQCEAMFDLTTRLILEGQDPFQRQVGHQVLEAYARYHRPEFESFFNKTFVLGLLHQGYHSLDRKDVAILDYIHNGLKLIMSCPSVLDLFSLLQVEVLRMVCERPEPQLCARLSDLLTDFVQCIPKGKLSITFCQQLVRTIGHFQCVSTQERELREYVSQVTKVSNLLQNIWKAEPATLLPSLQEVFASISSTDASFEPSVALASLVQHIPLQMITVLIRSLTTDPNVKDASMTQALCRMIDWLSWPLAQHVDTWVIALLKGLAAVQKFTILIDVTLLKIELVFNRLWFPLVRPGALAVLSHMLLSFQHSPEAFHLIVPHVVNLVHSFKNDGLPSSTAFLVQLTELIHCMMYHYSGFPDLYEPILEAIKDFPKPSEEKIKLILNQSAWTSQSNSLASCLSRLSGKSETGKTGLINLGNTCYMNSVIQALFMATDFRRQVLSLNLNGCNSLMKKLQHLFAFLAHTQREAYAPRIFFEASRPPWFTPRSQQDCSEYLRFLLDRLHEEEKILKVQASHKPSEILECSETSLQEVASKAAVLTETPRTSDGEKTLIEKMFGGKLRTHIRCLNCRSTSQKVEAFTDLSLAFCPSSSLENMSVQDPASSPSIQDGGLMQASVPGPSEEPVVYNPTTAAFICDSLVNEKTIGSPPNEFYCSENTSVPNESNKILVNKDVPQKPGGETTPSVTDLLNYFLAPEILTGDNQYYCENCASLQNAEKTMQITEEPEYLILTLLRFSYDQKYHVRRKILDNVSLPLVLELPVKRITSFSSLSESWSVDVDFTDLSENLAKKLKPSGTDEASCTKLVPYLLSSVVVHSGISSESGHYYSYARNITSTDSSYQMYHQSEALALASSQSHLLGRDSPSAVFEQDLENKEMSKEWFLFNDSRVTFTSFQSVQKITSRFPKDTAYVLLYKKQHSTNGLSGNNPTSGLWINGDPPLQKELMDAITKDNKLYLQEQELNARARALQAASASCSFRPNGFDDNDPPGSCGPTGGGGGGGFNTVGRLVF
How it was run: as §1

USP39 = molecular target: T3, USP39 (UniProt Q53GS9)
T3 sequence (whole entry): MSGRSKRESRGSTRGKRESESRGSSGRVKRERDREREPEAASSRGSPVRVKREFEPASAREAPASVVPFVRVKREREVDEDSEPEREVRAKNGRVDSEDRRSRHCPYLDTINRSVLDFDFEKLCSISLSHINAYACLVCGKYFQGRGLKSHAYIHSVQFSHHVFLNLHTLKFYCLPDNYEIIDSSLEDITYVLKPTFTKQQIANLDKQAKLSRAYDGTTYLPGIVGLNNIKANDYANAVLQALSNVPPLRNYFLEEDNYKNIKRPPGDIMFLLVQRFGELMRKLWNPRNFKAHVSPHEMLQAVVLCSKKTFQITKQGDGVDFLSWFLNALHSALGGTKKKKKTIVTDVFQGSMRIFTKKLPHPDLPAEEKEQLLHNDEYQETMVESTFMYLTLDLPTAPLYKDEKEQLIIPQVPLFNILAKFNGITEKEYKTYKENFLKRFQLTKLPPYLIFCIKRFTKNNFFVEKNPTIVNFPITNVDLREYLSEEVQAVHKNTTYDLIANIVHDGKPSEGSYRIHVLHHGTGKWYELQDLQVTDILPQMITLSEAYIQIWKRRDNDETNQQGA
How it was run: as §1

USP4 = molecular target: T4, USP4 (UniProt Q13107)
T4 sequence (whole entry): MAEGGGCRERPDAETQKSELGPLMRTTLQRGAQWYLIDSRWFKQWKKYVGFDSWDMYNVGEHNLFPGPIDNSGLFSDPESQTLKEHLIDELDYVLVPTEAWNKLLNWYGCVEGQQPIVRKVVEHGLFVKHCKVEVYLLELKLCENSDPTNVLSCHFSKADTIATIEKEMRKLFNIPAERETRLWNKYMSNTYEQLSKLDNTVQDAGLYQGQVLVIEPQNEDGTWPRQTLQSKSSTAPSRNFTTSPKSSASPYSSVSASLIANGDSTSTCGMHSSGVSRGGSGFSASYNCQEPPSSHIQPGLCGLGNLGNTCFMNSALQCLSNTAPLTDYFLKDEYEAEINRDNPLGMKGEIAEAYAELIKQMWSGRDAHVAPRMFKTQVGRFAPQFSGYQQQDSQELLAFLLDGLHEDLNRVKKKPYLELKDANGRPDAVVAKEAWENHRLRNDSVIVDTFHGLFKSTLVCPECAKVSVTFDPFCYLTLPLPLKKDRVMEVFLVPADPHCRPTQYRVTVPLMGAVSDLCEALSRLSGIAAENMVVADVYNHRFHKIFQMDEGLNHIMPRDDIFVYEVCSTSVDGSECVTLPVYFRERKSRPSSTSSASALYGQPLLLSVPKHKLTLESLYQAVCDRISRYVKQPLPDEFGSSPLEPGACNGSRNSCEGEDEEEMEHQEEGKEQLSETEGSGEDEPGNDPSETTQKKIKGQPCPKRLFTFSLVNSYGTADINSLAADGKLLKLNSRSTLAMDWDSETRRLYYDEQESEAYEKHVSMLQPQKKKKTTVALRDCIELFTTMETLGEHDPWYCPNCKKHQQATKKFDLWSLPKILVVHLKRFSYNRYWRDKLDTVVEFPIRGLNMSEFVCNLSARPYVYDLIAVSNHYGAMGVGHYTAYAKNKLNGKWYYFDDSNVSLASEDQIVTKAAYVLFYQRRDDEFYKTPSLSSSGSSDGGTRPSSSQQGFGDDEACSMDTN
How it was run: as §1

Measured: log2 ratio of Biotin-Ahx-Ub-VS probe labelling

Chain of USP34 (Q70CQ2 whole entry, the tested form may be a part): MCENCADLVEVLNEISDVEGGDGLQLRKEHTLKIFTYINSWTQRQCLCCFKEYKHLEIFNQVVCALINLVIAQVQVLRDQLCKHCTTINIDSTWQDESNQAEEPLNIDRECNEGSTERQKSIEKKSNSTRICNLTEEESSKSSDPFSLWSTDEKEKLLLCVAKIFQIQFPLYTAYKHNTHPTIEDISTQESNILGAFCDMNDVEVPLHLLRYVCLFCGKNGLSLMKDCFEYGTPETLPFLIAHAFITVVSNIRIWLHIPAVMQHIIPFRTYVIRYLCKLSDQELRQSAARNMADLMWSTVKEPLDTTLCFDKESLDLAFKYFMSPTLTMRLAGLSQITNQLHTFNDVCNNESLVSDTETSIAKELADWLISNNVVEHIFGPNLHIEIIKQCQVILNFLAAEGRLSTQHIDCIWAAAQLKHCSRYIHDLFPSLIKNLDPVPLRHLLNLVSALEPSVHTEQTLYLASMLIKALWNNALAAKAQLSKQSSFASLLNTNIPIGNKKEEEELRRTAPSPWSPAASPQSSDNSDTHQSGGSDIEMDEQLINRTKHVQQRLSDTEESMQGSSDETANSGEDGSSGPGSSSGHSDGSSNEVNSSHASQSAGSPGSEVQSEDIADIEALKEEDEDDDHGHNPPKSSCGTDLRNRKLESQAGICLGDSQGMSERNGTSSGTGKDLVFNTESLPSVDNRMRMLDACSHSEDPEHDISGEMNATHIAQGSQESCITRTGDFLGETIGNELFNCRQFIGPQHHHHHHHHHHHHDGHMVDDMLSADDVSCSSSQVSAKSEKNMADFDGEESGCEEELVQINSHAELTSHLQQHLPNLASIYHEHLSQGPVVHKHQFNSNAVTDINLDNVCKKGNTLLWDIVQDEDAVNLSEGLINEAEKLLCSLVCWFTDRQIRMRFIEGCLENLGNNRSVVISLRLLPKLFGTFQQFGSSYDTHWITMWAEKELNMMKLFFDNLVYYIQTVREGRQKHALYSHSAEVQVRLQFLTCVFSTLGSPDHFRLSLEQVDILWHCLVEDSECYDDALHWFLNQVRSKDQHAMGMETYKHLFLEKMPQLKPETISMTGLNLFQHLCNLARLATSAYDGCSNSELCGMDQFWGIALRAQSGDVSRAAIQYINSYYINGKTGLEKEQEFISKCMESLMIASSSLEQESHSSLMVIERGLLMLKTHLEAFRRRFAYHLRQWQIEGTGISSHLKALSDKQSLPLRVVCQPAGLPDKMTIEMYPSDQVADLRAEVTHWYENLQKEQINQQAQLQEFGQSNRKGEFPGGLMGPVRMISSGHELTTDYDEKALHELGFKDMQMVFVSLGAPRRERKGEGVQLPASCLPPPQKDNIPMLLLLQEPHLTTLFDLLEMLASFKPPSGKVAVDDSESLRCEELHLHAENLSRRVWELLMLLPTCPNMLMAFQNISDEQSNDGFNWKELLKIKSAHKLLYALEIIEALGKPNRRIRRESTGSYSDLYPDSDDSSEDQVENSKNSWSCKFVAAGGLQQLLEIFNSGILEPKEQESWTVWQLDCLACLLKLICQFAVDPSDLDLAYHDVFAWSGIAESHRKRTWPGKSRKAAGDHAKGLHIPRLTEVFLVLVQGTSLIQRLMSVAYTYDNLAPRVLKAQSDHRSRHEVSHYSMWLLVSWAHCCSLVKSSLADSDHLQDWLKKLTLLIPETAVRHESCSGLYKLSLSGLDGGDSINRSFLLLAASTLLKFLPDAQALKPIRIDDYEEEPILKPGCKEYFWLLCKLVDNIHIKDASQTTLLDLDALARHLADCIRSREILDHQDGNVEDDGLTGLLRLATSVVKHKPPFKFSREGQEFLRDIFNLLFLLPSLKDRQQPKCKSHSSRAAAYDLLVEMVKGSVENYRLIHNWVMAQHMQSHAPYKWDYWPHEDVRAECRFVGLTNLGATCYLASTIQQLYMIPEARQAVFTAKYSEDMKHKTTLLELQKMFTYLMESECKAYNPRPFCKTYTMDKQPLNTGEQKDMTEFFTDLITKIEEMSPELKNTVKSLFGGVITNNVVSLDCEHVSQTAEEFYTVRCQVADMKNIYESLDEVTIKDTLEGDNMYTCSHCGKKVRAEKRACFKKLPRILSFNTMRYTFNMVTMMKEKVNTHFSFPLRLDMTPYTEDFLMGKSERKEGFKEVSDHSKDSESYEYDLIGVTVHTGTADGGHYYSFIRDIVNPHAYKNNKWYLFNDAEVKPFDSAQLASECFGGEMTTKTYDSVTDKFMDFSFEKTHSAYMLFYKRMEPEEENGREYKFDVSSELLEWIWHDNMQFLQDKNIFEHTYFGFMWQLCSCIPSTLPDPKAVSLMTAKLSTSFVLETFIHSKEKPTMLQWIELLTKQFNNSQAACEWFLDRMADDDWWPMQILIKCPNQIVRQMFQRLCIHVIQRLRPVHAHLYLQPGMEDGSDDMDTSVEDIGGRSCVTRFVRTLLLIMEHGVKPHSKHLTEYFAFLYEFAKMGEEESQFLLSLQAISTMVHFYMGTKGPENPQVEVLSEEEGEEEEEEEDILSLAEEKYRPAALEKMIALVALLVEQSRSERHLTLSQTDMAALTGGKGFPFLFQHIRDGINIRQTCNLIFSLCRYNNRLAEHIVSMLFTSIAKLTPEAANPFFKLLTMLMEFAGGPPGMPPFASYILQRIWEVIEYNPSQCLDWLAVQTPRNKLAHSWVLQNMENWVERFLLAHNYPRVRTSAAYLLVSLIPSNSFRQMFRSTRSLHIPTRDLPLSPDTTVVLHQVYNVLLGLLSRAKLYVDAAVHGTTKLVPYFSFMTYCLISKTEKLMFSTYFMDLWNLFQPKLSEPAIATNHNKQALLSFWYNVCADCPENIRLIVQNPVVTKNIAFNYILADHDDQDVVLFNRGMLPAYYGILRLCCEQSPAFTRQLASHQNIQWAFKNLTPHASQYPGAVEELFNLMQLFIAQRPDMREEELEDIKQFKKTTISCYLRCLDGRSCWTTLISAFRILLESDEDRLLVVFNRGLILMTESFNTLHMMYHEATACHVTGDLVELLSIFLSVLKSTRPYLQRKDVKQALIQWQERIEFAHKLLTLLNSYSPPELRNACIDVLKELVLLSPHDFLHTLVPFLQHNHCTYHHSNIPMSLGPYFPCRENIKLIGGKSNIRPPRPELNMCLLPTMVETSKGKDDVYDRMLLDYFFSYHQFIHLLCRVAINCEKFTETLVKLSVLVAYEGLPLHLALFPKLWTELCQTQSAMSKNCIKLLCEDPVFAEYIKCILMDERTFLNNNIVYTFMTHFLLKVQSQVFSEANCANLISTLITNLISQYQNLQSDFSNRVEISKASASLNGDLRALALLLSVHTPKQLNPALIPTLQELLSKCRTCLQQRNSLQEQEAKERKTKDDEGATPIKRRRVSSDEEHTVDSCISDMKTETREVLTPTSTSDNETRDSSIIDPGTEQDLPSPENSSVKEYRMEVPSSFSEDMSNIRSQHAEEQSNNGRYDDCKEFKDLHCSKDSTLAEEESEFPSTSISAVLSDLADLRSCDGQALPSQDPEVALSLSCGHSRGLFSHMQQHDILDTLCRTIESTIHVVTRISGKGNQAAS

CN(C)C(=O)c1ccc(CNC(=O)CCl)cc1
inactive: USP34 0.0263 | USP36 0.0235 | USP38 0.231 | USP39 0.0923 | USP4 0.059
